Screens (PubChem)
HCV inhibitor: HCV inhibition; Huh7.5.1 HCVcc-Cre infection, luciferase reporter, 44 h; hit rate 3.4% among 340,000; Potency, µM (series often up to 41.8 µM), without a hit: at the highest dose activity change, negative = inhibition, hits mostly inhibitors; also: potency is read from the fitted curve at half-maximal effect; % is scaled to controls: 0 for no effect and ±100 for the full control effect
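Seed cells (1,000/well) for 4 h; treat with compound and infect with HCVcc-Cre, moi about 0.5. Incubate 44 h, then detect luciferase activity.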
Pf growth 48h: inhibits P. falciparum growth in the first generation, 48 h. Potency, µM (titrated, usually from 28.7 µM), for the others: at the highest dose activity change, negative = inhibition, most hits filed as inhibitors. hit rate 5.9% among 310,000. P. falciparum luciferase growth in erythrocytes, 48 h. AID 504832; also: potency is read from the fitted curve at half-maximal effect; % is scaled to controls: 0 for no effect and ±100 for the full control effect
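Cell-based growth assay: transgenic P. falciparum expressing firefly luciferase, cultured in red cells within RPMI 1640 containing 0.5% w/v Albumax, 24 mM bicarbonate and gentamycin. A drop in luciferase activity indicates inhibition.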
Cycloheximide cs: affects cycloheximide protein synthesis inhibition readout, counter-screen | max response, % | AID 2314 | hit rate 12% among 300,000 | cell reporter, cycloheximide protein synthesis inhibition counterscreen; in the data active = max response mostly above about 13%, no sharp cut-off; inactive = mostly below about 14%; also: read at 38.3 µM for the half of the compounds with a filed dose; 0% is about no effect
Shiga inhibitor: Shiga toxin inhibition. Vero cells, Shiga toxin protein synthesis inhibition reporter. inhibition, % at 38.7 µM. hit rate 9.2% among 290,000; in the data active = inhibition mostly above about 28%, no sharp cut-off; inactive = mostly below about 43%; also: 0% is about no effect
Pf growth 96h: inhibits malaria parasite growth, 96 h. P. falciparum luciferase reporter growth, 96 h. hit rate 6.9% among 320,000. Potency, µM (series often up to 28.7 µM), for inactives: at the highest dose activity change, negative = inhibition, actives largely listed as inhibitors; also: potency is read from the fitted curve at half-maximal effect; % is scaled to controls: 0 for no effect and ±100 for the full control effect
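Parasite growth measured via integrated firefly luciferase reporter in P. falciparum. Infected erythrocytes at 2% hematocrit, 0.05% parasitemia final were treated 96 hours at 37 C under 5% CO2, and luminescence was read.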
HCMV inh: blocks human cytomegalovirus replication; HFF cells, HCMV-luciferase reporter, 72 h; hits give low values; activity change, negative = inhibition, % at 57.5 µM; hit rate 4.5% among 410,000; in the data active = activity change below about -60%; inconclusive = no clear call, values can overlap the other calls; inactive = above about -39%; also: % is scaled to controls: 0 for no effect and ±100 for the full control effect
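Cell-based, HFFs, 1000 cells/well, 16 h 37C; cpds in DMSO + HCMV-luc, MOI 1 PFU/cell; 72 h 37C; OneGlo luminescence after 5 min RT; norm. to buffer vs Salinomycin 10uM.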
An asterisk follows results filed as active; i = inactive; ? = inconclusive; nt = no result shown. Sampled rows, rich in hits. Any-hit rate of the full collection: about 21%. Unless noted, calls follow the shape of the dose curve; as a rule, active = well fitted inhibition curve with a large enough effect; inconclusive = small, poorly fitted or top-dose-only effect, or another doubt; inactive = no such curve, though single readings can be large or run the other way.

SMILES	HCV inhibitor	Pf growth 48h	Cycloheximide cs	Shiga inhibitor	Pf growth 96h	HCMV inh
COc1cc(/C=C(\C#N)C(=O)NCC2CCCO2)ccc1OCC(=O)O (stereo unspecified)	18%	35%	-2	-10	2.3µM*	-22
O=C(COC(=O)c1ccc2ccccc2n1)Nc1ccccc1F	10%	nt	nt	nt	nt	45
Cc1ccc(CN(C(=O)COc2ccc(C(C)(C)C)cc2)C2CCS(=O)(=O)C2)o1 (stereo unspecified)	nt	nt	nt	nt	nt	43
Cc1ccc(-n2c(SCC(=O)NCc3ccco3)nc3nc4c(cc3c2=O)COC(C)(C)C4)cc1	15%	9.3µM*	5	14	-11%	18
N#CCCn1cc(C(CC(=O)c2ccccc2)C(=O)O)c2ccccc21 (stereo unspecified)	0%	11%	30*	50	34%	52
Cc1ccc(OCCNC(=O)CNC(=O)c2ccc(Cl)c([N+](=O)[O-])c2)cc1	?	nt	nt	nt	nt	-3
COc1ccc(CC(=O)Nc2ccc(S(=O)(=O)N3CCOCC3)cc2)cc1	-2%	?	nt	nt	?	-5
O=C(NCC(=O)N1CCN(c2ccccc2O)CC1)c1ccccc1	0%	-2%	44*	77*	0%	22
C[C@H](CO)N1C[C@H](C)[C@@H](CN(C)C(=O)c2ccc(N3CCN(C)CC3)cc2)OCc2cn(nn2)CCCC1=O	nt	nt	nt	nt	nt	7
Cc1onc(-c2ccccc2)c1C(=O)OCC(=O)Nc1ccc(OC(F)(F)F)cc1	11µM*	?	nt	nt	10%	-24
O=C(Nc1ccc2c(c1)CCC2)c1ccccc1Br	-9%	65%	34*	63*	i	18
CCCc1cc(C(=O)Nc2ccc(F)cc2F)no1	11%	nt	58*	74*	9%	-14
CCSc1ncc(Cl)c(C(=O)N(Cc2ccccc2)Cc2ccco2)n1	nt	nt	nt	nt	nt	-100*
O=C(Cc1ccccc1)N/N=C/c1ccc[nH]1	9%	-15%	-1	28	-4%	?
CC1(c2ccccc2Br)NC(=O)N(CC(=O)N2CCc3ccccc3C2)C1=O (stereo unspecified)	-2%	nt	nt	nt	nt	-22
COc1cccc(C(=O)Nc2ccc(NC(=O)C3CC3)nc2)c1	11%	-18%	18*	24	215%	-25
O=S(=O)(Nc1cccc(S(=O)(=O)N2CCOCC2)c1)c1cccs1	nt	23%	-3	-3	?	-14
CC(NS(=O)(=O)c1ccccc1)C(=O)NC1CCCC1 (stereo unspecified)	11%	6%	-3	-8	?	5
Cc1ccc(C(=O)Nc2ccccc2Oc2ccccc2)o1	0%	nt	nt	nt	nt	30
CCN1C(=O)N[C@@H](c2ccco2)C(C(C)=O)=C1C	-3%	nt	nt	nt	nt	-6
Cn1ncc([N+](=O)[O-])c1C(=O)Nc1ccc(C2CCCCC2)cc1	-4%	12%	26*	59	?	-6
O=C(COC(=O)c1cc(=O)c2ccccc2o1)NCc1ccc(Cl)cc1	nt	nt	nt	nt	nt	-22
Nc1ccc(C(=O)c2cccs2)cc1	9%	43%	11	36	18%	-14
COCCNC(=O)CCc1nnc(Cc2ccc(-c3ccccc3)cc2)o1	10%	1%	-1	-3	12µM*	19
COc1ccc(N2CCN(C(=O)c3ccc4c(c3)CCN4S(C)(=O)=O)CC2)cc1	nt	nt	nt	nt	nt	-1
SMILES	HCV inhibitor	Pf growth 48h	Cycloheximide cs	Shiga inhibitor	Pf growth 96h	HCMV inh
COc1ccc(CCNC(=O)c2ccc3nc(-c4ccco4)c(-c4ccco4)nc3c2)cc1OC	2.8µM*	?	6	-17	nt	nt
COc1ccccc1Nc1ccncc1[N+](=O)[O-]	6%	?	-4	-4	?	-64*
CC(c1nccs1)N(C)C(=O)c1cn(Cc2cccc3ccccc23)nn1 (stereo unspecified)	-1%	28%	40*	123*	1%	13
O=C1SC(SC(=Nc2ccccc2)Nc2ccccc2)C(=O)N1c1ccccc1 (stereo unspecified)	-2%	52%	41*	60*	41%	26
CN1CCC(N(C)S(=O)(=O)c2ccc(NC(=O)COc3ccc(Br)cc3Cl)cc2)CC1	10µM*	4.1µM*	nt	nt	2.1µM*	-21
Nn1cnnc1SCC(=O)Nc1ccc2c(c1)OCCO2	1%	72%	12*	14	29%	9
Cc1cc(NNC(=O)c2cccc(C(F)(F)F)c2)nc2c1c(C)nn2C	4.5µM*	22%	-1	-8	-10%	?
Cc1cc(C)n(-c2nc3ccccc3c(=O)n2OCC(=O)N(C)C)n1	11%	?	5	6	2%	19
O=C(Nc1cccc(C(=O)O)c1)/C(=C/c1ccc([N+](=O)[O-])cc1)NC(=O)c1ccccc1	12%	24%	-6	-9	21%	24
Fc1ccc(NCc2ccccc2-c2nnc(-c3ccccc3Cl)o2)cc1	nt	nt	nt	nt	nt	33
CC(C)(C)C(=O)Nc1scc(-c2ccc(-c3ccccc3)cc2)c1C(=O)O	8%	?	5	-2	-2%	-1
Cc1cc(CN2CCN(c3ccccc3F)CC2)cs1	nt	nt	nt	nt	nt	-22
CCOC(=O)c1cc(OC(=O)c2ccccc2F)n(-c2ccccc2)n1	nt	nt	nt	nt	nt	11
CCN(CC)C(=O)C1=C(C)N(Cc2ccccc2)C(=O)C(CC(=O)NCCCN(C)C)C1 (stereo unspecified)	nt	nt	nt	nt	nt	1
Cc1ccc(Cl)cc1N1CCN(C(=O)CCSCc2ccccc2F)CC1	nt	nt	nt	nt	nt	-6
CC(NS(=O)(=O)/C=C/c1ccccc1)C(=O)NCCc1ccc(S(N)(=O)=O)cc1 (stereo unspecified)	1%	?	-3	12	?	-17
CCOC(=O)c1csc(N/N=C2\CCCc3ccccc32)n1	?	nt	12*	33*	?	16
Cc1ccc2[nH]c(=O)c(-c3nc4ccccn4c3NCc3ccco3)cc2c1	-1%	33%	30	33	4.7µM*	72
Cc1cc(N)n(-c2nc3ccccc3s2)n1	-17%	?	-4	9	4%	54
CC(=O)N1CCN(CC(=O)Nc2c(Cl)ccc(C)c2Cl)CC1	19%	0%	-1	4	48%	-20
COCC(C)N=C1NN=C(c2cc(C)n(Cc3ccccc3Cl)c2C)CS1 (stereo unspecified)	?	14%	55*	108*	-26%	-79*
Cc1nn(-c2ccccc2)c(Cl)c1C(=O)N(C)CC(=O)Nc1cccc(F)c1	?	?	nt	nt	-12%	-19
O=C(NC1CCN(C(=S)Nc2ccccc2Cl)CC1)C1CCCCC1	-20%	-16%	3	-4	4%	0
